# High-throughput results deposited in PubChem by National Center for Advancing Translational Sciences (NCATS).
# L3MBTL1 block = blocks human L3MBTL1. AID 485360. AlphaScreen L3MBTL1–H3K9me1 peptide binding. 0.66% of 230,000 active. Q9Y468. Potency, µM (doses to about 57.1 µM), without a hit: at the top dose activity, negative = inhibition, usual class: inhibitors; note: % is set by controls: 0 for no effect and ±100 for the full control effect; nearly all actives have a fitted effect of over 60% in size
#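 AlphaScreen assay: L3MBTL1 (50 nM final) was preincubated 30 min at room temperature with biotinylated H3(1-15)K9me1 peptide (75 nM final), then 30 min with library compounds; streptavidin donor and nickel chelate acceptor beads (10 ug/mL final) added, 30 min dark.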
# BAZ2B block = BAZ2B (human) inhibition; AlphaScreen BAZ2B-H3K14Ac peptide displacement; 4.4% of 360,000 active; Q9UIF8; Potency, µM (doses to about 114 µM), for inactives: at the highest dose activity change, negative = inhibition, most hits filed as inhibitors; note: % is set by controls: 0 for no effect and ±100 for the full control effect; nearly all actives have a fitted effect of over 60% in size
#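 Inhibition is scored as reduced AlphaScreen emission. The BAZ2B/b-H3(5-23)K14Ac complex (50 nM each) in PBS pH 7.4, 0.01% Tween-20 meets compound (up to 110 uM) for 30 min at RT before bead addition.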
# G9a inh = G9a (human) methyltransferase inhibition; Potency, µM (top dose mostly 102 µM), without a hit: at the top dose activity, negative = inhibition, actives largely listed as inhibitors; AID 504332; G9a H3K9 monomethylation, AlphaScreen, 2 h; 8.8% of 350,000 active; note: % is set by controls: 0 for no effect and ±100 for the full control effect; nearly all actives have a fitted effect of over 75% in size
#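 Methyltransferase reactions run at room temperature for 2 h (20 nM enzyme, 500 nM biotin-H3K9 peptide, 20 uM SAM) after a 15 min compound preincubation; product detected by AlphaScreen beads and anti-H3K9me1 antibody.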
# JMJD2A Tudor inh = JMJD2A Tudor domain (human) inhibition. 4.4% of 390,000 active. AID 504339. AlphaScreen JMJD2A-Tudor / H3K4me3 peptide binding. Potency, µM (doses to about 114 µM), inactives show at the highest dose activity change, negative = inhibition, actives largely listed as inhibitors. O75164; note: % is set by controls: 0 for no effect and ±100 for the full control effect; nearly all actives have a fitted effect of over 50% in size
# GLS inh = inhibitors of human glutaminase (GLS) | Potency, µM (highest dose often 45.5 µM), for the others: at the highest dose activity change, negative = inhibition, actives largely listed as inhibitors | AID 624170 | 0.21% of 410,000 active | GLS enzymatic activity, qHTS titration | O94925; note: % is set by controls: 0 for no effect and ±100 for the full control effect
#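 hKGA; 45 mM KH2PO4 pH 8.2 + 0.02% Tween-20; cpd via pin tool; 1 mM Gln soln; GluOx/HRP/Amplex Red; RT 30 min; fluor. t0 & final.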
# HP1b binding inh = HP1-beta chromodomain-methylated histone interaction inhibition; P83916; AlphaScreen HP1-beta / biotin-H3K9me3 peptide binding; Potency, µM (doses to about 114 µM), without a hit: at the highest dose activity change, negative = inhibition, usual class: inhibitors; 0.56% of 390,000 active; AID 540317; note: nearly all actives have a fitted effect of over 70% in size
# Target sequence (P83916 whole entry, looked up): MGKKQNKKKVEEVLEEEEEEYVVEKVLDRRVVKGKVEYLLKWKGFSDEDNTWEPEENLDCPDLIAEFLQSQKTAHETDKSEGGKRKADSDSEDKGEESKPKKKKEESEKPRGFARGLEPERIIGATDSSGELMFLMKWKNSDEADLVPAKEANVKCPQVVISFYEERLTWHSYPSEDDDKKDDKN
#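 AlphaScreen: HP1-beta (50 nM) preformed 30 min with biotin-H3(1-18)K9me3 peptide (50 nM) in PBS pH 7.4, 0.01% Tween-20. Compound added for 30 min at RT, then streptavidin donor/nickel chelate acceptor beads (10 ug/mL) for 30 min.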
# Numbers without * were called inactive; ? = inconclusive; · = no result shown; [ ] = another dose, or the depositor's remark. Hits are enriched below; roughly 10% of the tested compounds scored in any of these assays. Calls come from the whole dose curve; as a rule, active = well fitted curve in the direction sought with a large enough effect; inconclusive = small, poorly fitted or top-dose-only effect, or another doubt; inactive = no such curve, though single readings can be large; an effect the other way counts as inactive or inconclusive. Potency is the fitted concentration of half-maximal effect.
SMILES,L3MBTL1 block,BAZ2B block,G9a inh,JMJD2A Tudor inh,GLS inh,HP1b binding inh
CC(=O)Nc1ccc(NC(=O)C(C)OC(=O)c2ccc3[nH]c(C)c(C)c3c2)cc1 (stereo not given),-9%,-3%,50µM*,?,16%,-7%
CCOc1ccccc1N1CCN(S(=O)(=O)c2ccc(C3CCCCC3)cc2)CC1,·,0%,-2%[59 µM],-7%,-6%,30%
COc1ccc(NC(=O)CN(C)C(=O)c2ccc(N3CCCCCC3)c([N+](=O)[O-])c2)cc1,-9%,-9%,50µM*,?,6%,-24%
CC1=NN(c2ccccc2)C(=O)/C1=C\c1cc(C)n(-c2ccccc2)c1C,0%,?,3.5µM*,-27%,-4%,?
CC(C)N1CCc2c(sc(NC(=O)c3cc4cc([N+](=O)[O-])ccc4s3)c2C(N)=O)C1,-21%,40µM*,40µM*,?,-1%,?
COC(=O)c1sc2nc(SCC(=O)N(C)c3ccccc3)n(N)c(=O)c2c1C,·,10%,25µM*,-7%,-1%,24%
Cc1ccc(C(=O)O)cc1-c1ccc(/C=C2/NC(=O)N(c3ccccc3)C2=O)o1,·,32µM*,10µM*,50µM*,?,?
O=C(O)CCCCCNC(=O)c1ccc(Br)cc1,·,?,50µM*,-16%[57.1 µM],-12%,40%
CCCn1c(SCC(=O)N2CCN(c3ccccc3)CC2)nc2ccccc2c1=O,-1%[11.4 µM],-26%,8%[12.7 µM],-27%,-14%,2%
Cc1ccc2c(c1)cc(C(=O)Nc1ccc(F)cc1F)n2C,·,-24%,13%[59 µM],-2%,0%,58%
CC(=O)c1cccc(NC(=O)CN2C(=S)NC(C)(C)CC2C)c1 (stereo not given),17%,-18%,32µM*,12%,-10%,6%
Cc1ccc(NC(=O)c2cc(S(=O)(=O)N3CCC4(CC3)OCCO4)ccc2F)cc1Cl,·,3%,-5%[59 µM],-27%,-11%,-10%
Nc1nnnn1-c1ccccc1,·,·,·,·,-4%,·
CCOC(=O)c1sc(NC(=O)c2nc3nc(C)cc(C(F)F)n3n2)c(C(=O)OC(C)C)c1C,·,?,-28%[59 µM],-10%,5%,-9%
